# PubChem BioAssay AID540276 (National Center for Advancing Translational Sciences (NCATS), 2011)
# “And” between values parts separate entries of the source, which are not always exact repeats. Identical values can stand only once. Among all 300,000 compounds or so, about 5,400 (1.8%) were called active. Roughly 28% stayed inconclusive and do not appear here. This is one part of a sample in which actives are shown more often than they occur. Values without a mark were called inactive. Calls follow the shape of the full dose curve; tested in HEK293 cells.
# Experiment: qHTS for inhibitors of binding or entry into cells for Marburg Virus
# Details: Marburg virus pseudotyped entry inhibition, cell reporter; series mostly up to 37.8 µM; activity change, negative = inhibition: at the top concentration
# % is scaled to controls: 0 for no effect and ±100 for the full control effect; potency is read from the fitted curve at half-maximal effect.
Compound,"activity change, negative = inhibition",Potency
Cc1cc(N2CCN(S(=O)(=O)c3ccc(C)c(C)c3)CC2)c2ccccc2n1,–,16.4 µM (active)
COc1ccc(/C=N/S(=O)(=O)c2ccccc2)cc1OC,-3.98% [at 14.2 µM],–
COc1cc(/C=N/NC(=O)Nc2ccccc2)ccc1OCCOc1ccccc1C,–,2.31 µM (active)
COc1cc(OC)cc(-c2c(-c3cccs3)c3cc(-c4ccc(OC)cc4F)ccc3n2C)c1,-2.74%,–
CCOc1ccc(/C=N/NC(N)=S)cc1,-4.53%,–
COCCn1c(C)cc(C(=O)CSc2nnc(C3CC3)n2C2CC2)c1C,10.6%,–
Cc1ccc(C)c(N2CCN(C(=O)CCc3nc(-c4cccc(C(F)(F)F)c4)no3)CC2)c1,-1.91%,–
CCOC(=O)CCP(=O)(O)C(O)(c1ccccc1)c1ccccc1,10.9%,–
COc1cccc(C(=O)N2CCCC(CCC(=O)NCc3ccc(F)c(F)c3)C2)c1 (stereo unspecified),-21.9%,–
COc1ccccc1-n1c(=S)[nH]c2c(sc(=S)n2-c2ccc(C)cc2C)c1=O,-1.23% [at 46.1 µM],–
C/C=C/c1ccc(OCC(=O)OCC(=O)Nc2c(C)nn(-c3ccccc3)c2C)c(OC)c1,1.47%,–
Cc1cc(Br)ccc1NC(=O)CN(C)C(=O)CN1C(=O)NC2(CCCC2)C1=O,-2.22%,–
CCOC(=O)c1cc(S(=O)(=O)NCCc2ccc(OC)c(OC)c2)cn1C,-2.37% [at 46.1 µM],–
COc1ccc(-n2cc(CN(C)Cc3n[nH]c(=O)[nH]3)c(-c3cccc(F)c3)n2)cc1,-18.4% [at 46.1 µM],–
O=C(NNS(=O)(=O)c1ccc(F)cc1)c1ccc([N+](=O)[O-])cc1Cl,-3.35% [at 46.1 µM],–
O=C(COC(=O)c1cccc(Cl)c1)NC(=O)NCc1ccccc1,4.11%,–
Cc1ccc(C)c(NC(=O)c2cc(-c3cc(C)cc(C)c3O)n[nH]2)c1,-20.2% [at 46.1 µM],–
CC(=O)OC1CCC2C3CCC4=C(CC(F)C(=O)C4)C3CCC12C (stereo unspecified),-3.13%,–
Cc1cc(NC[C@@H]2CCCO2)n2c(nc3ccccc32)c1C#N,1.22% [at 46.1 µM],–
COc1ccc(N2CC(C(=O)N[C@@H](C)C(=O)N3CCCCC3)CC2=O)cc1 (stereo partly specified),7.02% [at 46.1 µM],–
COCCn1cnc2c1c(=O)n(Cc1ccc(Br)cc1)c(=O)n2Cc1ccccc1,-16% [at 46.1 µM],–
NC(=O)c1cc2ccccc2o/c1=N/NC(=O)c1cccc(F)c1,-5.08% [at 46.1 µM],–

Compound,"activity change, negative = inhibition",Potency
COc1ccc2c(c1)c(=Cc1ccc(N(C)C)cc1)c1cc(-c3ccccc3)[n+](C)n12,–,4.47 µM (active)
CC1(c2ccccc2)NC(=O)N(CC(=O)Nc2cc(Cl)ccc2N2CCOCC2)C1=O (stereo unspecified),2.18%,–
CN1CCN(c2cc(N3CCNCC3)ccc2[N+](=O)[O-])CC1,–,5.01 µM (active)
O=C(Nc1cc(C(F)(F)F)ccc1Cl)C(=O)N1CCCCC1,10.1%,–
COc1ccc(N2CCN(S(=O)(=O)c3cc(Br)cnc3N)CC2)cc1,14.7% [at 46.1 µM],–
O=C(O)c1ccc(Cn2c(=S)[nH]c3cc(Cl)ccc3c2=O)cc1,-16.6% [at 46.1 µM],–
CCCCCCC(O)(CCN1CCCCC1)c1ccccc1 (stereo unspecified),–,12.6 µM (active)
O=C(COC(=O)c1ccc(Br)o1)NC12CC3CC(CC(C3)C1)C2,31%,–
CCN(CC(=O)Nc1ccc(OC)cc1)C(=O)c1ccc(=O)n(Cc2ccccc2)n1,15%,–
Oc1ccccc1N1CCN(C(=S)NCc2ccccc2)CC1,2.88% [at 46.1 µM],–
COc1cccc(C(=O)NNC(=O)c2cccc(F)c2)c1,6.02%,–
COC(=O)c1ccc(C(=O)NC2CC(C)(C)Cc3c2cnn3-c2ccc(F)cc2)nc1 (stereo unspecified),-10.5%,–
Cc1ccnc(NC(=O)c2ccoc2C)c1,10.2%,–
Cc1ccccc1-n1cc(CNC(=O)C2CCC(=O)N(C3CC3)C2)cn1 (stereo unspecified),-0.403%,–
COC1=CC(=O)OC(c2ccc(OC)cc2)C1 (stereo unspecified),-1.66% [at 46.1 µM],–
N#C/C(=C1\CCCN1)c1nc(-c2ccccc2)cs1,0.0724%,–
CCOC(=O)C1=C(CN2CCc3ccccc32)NC(=O)NC1c1ccc(Cl)cc1 (stereo unspecified),–,16.4 µM (active)
Cc1ccc(/C=C2\CCn3c2nc2cc(C(=O)O)ccc2c3=O)c(C)c1,-23.6% [at 46.1 µM],–
CCn1c(=O)c2cc(C(=O)NCCc3ccc(Cl)cc3)sc2c2ccccc21,8.62% [at 46.1 µM],–
COc1cccc(/C=N/Nc2cc(C)nc(-c3ccccc3O)n2)c1O,–,5.62 µM (active)
CCOC(=O)C1CCCN(C(=O)C2CCN(S(=O)(=O)c3ccc(Cl)c(C(F)(F)F)c3)CC2)C1 (stereo unspecified),-20.9%,–
COc1ccc(COC(=O)c2ccc(Cl)c(S(=O)(=O)N3CCOCC3)c2)cc1F,-21.5%,–

Compound,"activity change, negative = inhibition",Potency
CCCCN1C2CCC1CC(OC(c1ccc(F)cc1)c1ccc(F)cc1)C2 (stereo unspecified),–,3.55 µM (active)
O=C(OCC(=O)N1CCN(C(=O)c2ccco2)CC1)c1ccc(Cl)c(Cl)c1,26.2%,–
CCSc1nsc(NC(=O)Nc2cccc(C(C)=O)c2)n1,–,10 µM (active)
COc1ccc(CNC(=O)c2cc3c(=O)[nH]c4ccc(C)cc4c3s2)c(OC)c1,-18.7% [at 46.1 µM],–
O=C(NCc1cccnc1)c1cn(-c2ccccc2)nc1-c1cccs1,-14.5%,–
O=C(c1ccc(N2CCOCC2)c([N+](=O)[O-])c1)N1CCN(c2ccccc2F)CC1,14.8%,–
CCN(CC)S(=O)(=O)c1cc(C(=O)Nc2cc(S(=O)(=O)N3CCOCC3)ccc2N2CCCC2)ccc1F,-14.7%,–
c1ccc(Nc2nc(N3CCOCC3)c3ccccc3n2)cc1,–,12.6 µM (active)
COc1ccc(Cc2nc3ccc(C(=O)NCC4CCOCC4)cc3o2)cc1OC,1.26%,–
O=C(O)c1ccc(S(=O)(=O)c2ccccc2)s1,0.365% [at 46.1 µM],–
COc1cc2[nH]c(O)c(C=O)c2cc1OC,0.231% [at 46.1 µM],–
CC(=O)c1ccc(N2CCN(C(=O)CCc3ccccc3)CC2)cc1,27.7%,–
O=C(O)C1C2C=CC(O2)C1C(=O)Nc1ccccn1 (stereo unspecified),7.56% [at 46.1 µM],–
O=C(/C=C/c1ccc2c(c1)OCO2)NCc1ccc(F)cc1,5.87%,–
Cc1nn2c(c1-c1ccccc1)N=C(c1ccco1)CC2c1ccccc1 (stereo unspecified),–,0.517 µM (active)
CC(NCc1ccccc1OC1CCCC1)c1ccccc1 (stereo unspecified),–,7.94 µM (active)
COc1ccc(Br)cc1CN(C)C(=O)C1CC(=O)N(C2CCCC2)C1 (stereo unspecified),-19.1%,–
Cc1ccc(C)c(NC(=O)CN(C)C(=O)COc2ccc3ccccc3c2)c1,4.53%,–
COc1ccccc1NC(=O)N1CCCC1C(=O)NCc1cccs1 (stereo unspecified),2.43% [at 46.1 µM],–
Cc1cc(Nc2ccc(N3CCOCC3)cc2)c2cccc(C)c2n1,–,0.794 µM (active)
CC(C)NC(=O)c1ccc(Cl)cc1Cl,6.98%,–
Cn1c(CNC(=O)C(C)(C)C)nc2ccccc21,10.6%,–

Compound,"activity change, negative = inhibition",Potency
COc1ccc(OC)c(Cc2nnc(CCC(=O)NC3CCCC3)o2)c1,17.9% [at 46.1 µM],–
CCCCN(C(=O)c1ccc(C)o1)c1c(N)n(CCCC)c(=O)[nH]c1=O,5.78%,–
Cc1ccc(/C=N/NC(=O)COc2ccccc2-c2ccccc2)cc1,–,1.3 µM (active)
CC1(C)Cc2c(cnn2-c2cccc(F)c2)C(NC(=O)c2cc[n+]([O-])cc2)C1 (stereo unspecified),0.0229% [at 46.1 µM],–
O=C(NC1CCCC1)C(c1ccco1)N(C(=O)c1ccco1)c1ccc(F)cc1 (stereo unspecified),–,inactive
COC1=NC2=NCCN2C(OC)=N1,-7.96% [at 46.1 µM],–
O=C(COc1ccc([N+](=O)[O-])cc1Cl)Nc1ccc2[nH]c(=O)[nH]c2c1,-2.16% [at 46.1 µM],–
Cc1ccc(C(=O)N/C(=C\c2cn(C)c3ccccc23)C(=O)N2CCN(C)CC2)cc1,-11.6% [at 46.1 µM],–
Cc1ccc(S(=O)(=O)N(C)C)cc1NC(=O)C1Cc2ccccc2CN1C(=O)c1ccco1 (stereo unspecified),-4.73% [at 46.1 µM],–
CC(C)CC1(C)NC(=O)N(CC(=O)Nc2ccc3c(c2)OCCO3)C1=O (stereo unspecified),4.78%,–
Cc1c(Cl)cccc1NC(=S)NCC(O)c1ccccc1 (stereo unspecified),-1.89%,–
O=[N+]([O-])c1ccccc1OCCCCN1CCCCC1,9.45%,–
COc1ccc(C2(CNC(=O)Cc3ccc(OC)c(OC)c3)CCCC2)cc1,-28.1% [at 46.1 µM],–
Cc1ccc(C(=O)O)c(NC=O)c1OCc1ccccc1,-16.2% [at 46.1 µM],–
CCOc1cc(N2CCOCC2)c(OCC)cc1NC(=O)COC(=O)[C@H](Cc1c[nH]c2ccccc12)NC(C)=O,9.35%,–
CCCCCC(=O)Nc1ccc(C(=O)N/N=C/c2ccc([N+](=O)[O-])cc2)cc1,-0.0189%,–
O=C(Nc1nc(-c2ccc3c(c2)OCO3)cs1)c1ccncc1,–,7.94 µM (active)
COc1ccc(-c2nn(-c3ccccc3)cc2/C=C\C(=O)N2CCOCC2)cc1[N+](=O)[O-],15.3% [at 46.1 µM],–
COc1ccc(CNC(=O)C(C)NCc2ccccc2Cl)cc1 (stereo unspecified),-8.02%,–
COc1ccc(C(=O)CSc2nnc(-c3ccco3)o2)cc1,13.7% [at 46.1 µM],–
CC(C)Oc1ccc(S(=O)(=O)N2CCOCC2)cc1NC(=O)C1CSC2(C)CCC(=O)N12 (stereo unspecified),-14.7% [at 46.1 µM],–
c1ccc(C(CN2CCCCC2)c2ccccc2)cc1,-13.7%,–

Compound,"activity change, negative = inhibition",Potency
CC(=O)c1c(O)c(C)c(O)c(Cc2c(O)c3c(c(C(=O)/C=C\c4ccccc4)c2O)OC(C)(C)C=C3)c1O,–,3.16 µM (active)
COc1cc(/C=C2\SC(=S)N(Nc3ncc(C(F)(F)F)cc3Cl)C2=O)cc(OC)c1OC,-9.7%,–
COc1cc2c(cc1OC)CN(CC(=O)Nc1ccc(F)cc1)CC2,-0.577%,–
CN1CCN(CCNC(=O)Nc2ccccc2[N+](=O)[O-])CC1,26.4% [at 46.1 µM],–
COc1ccccc1NC(=O)CCC(=O)N1CC(C)Oc2ccc(C)cc21 (stereo unspecified),-6.87% [at 46.1 µM],–
CCC1CCCCN1C(=S)Nc1ccc(S(=O)(=O)Nc2ncccn2)cc1 (stereo unspecified),-1.62%,–
COc1ccc2[nH]c(=O)c(CN(Cc3cccnc3)S(=O)(=O)c3ccccc3F)cc2c1,–,2.82 µM (active)
CC(=O)C1=C(C)NC(C)=C(C(C)=O)C1c1cn(-c2ccccc2)nc1-c1cccs1,-21.3%,–
CC(=O)c1c(C)[nH]c(C(=O)COC(=O)c2cccs2)c1C,-11.6%,–
O=C(CN1CCc2ccccc2C1)Nc1cccc(S(=O)(=O)N2CCOCC2)c1,-29.4%,–
CC[C@H]1CN2CCc3cc(OC)c(OC)cc3[C@@H]2C[C@@H]1C[C@H]1NCCc2cc(OC)c(OC)cc21,–,224 nM (active) and 326 nM (active) and 103 nM (active)
COc1ccc(CCNC(=O)CCc2ccccc2O)cc1OC,-7.5% [at 46.1 µM],–
Cc1nn(-c2ccccc2)c(C)c1NC(=O)COC(=O)Cc1ccccc1,-0.499%,–
COC(=O)CC=C[C@@H](C)[C@@H](C=NOC[C@H]1O[C@H](c2ccccc2)C=C[C@H]1Oc1ccc(OC)cc1)N[S+](=O)([O-])c1ccc(C)cc1,1.02% [at 14.2 µM],–
COc1cc(-n2c(=S)[nH]c3ccc(C)cc3c2=O)c(Cl)cc1Cl,–,5.62 µM (active)
O=C(NNc1ccccc1Cl)C(O)(c1cccc(C(F)(F)F)c1)c1cccc(C(F)(F)F)c1,–,18.4 µM (active)
CCOC(=O)CC1=C(C(=O)OCC)[C@H](c2cc(OC)c(OC)cc2OC)C(C#N)=C(N)O1,0.118%,–
CC1CCN(C(=O)c2ccc3c(=O)n4c(nc3c2)CCCCC4)CC1,3.95% [at 46.1 µM],–
